From PubChem BioAssay AID1159580 (chemical genetic matrix, 2015)
In all, about 5,500 compounds went through this assay and about 2,000 (36%) were called active. Another 18% or so got no clear call; they are omitted. No stated cut-off is given here; in the data, active means normalized growth mostly below about 0.91 (no sharp cut-off); inconclusive means no clear call, values can overlap the other calls; inactive means mostly above about 0.92. This is one part of the list.

Assay: chemical genetic growth profiling, strain panel (AID 1159580);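 further: tested at 20 µM; growth read once vehicle control cultures reached saturation at 30 °C; 1 = growth at the plate median or of vehicle wells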
Conditions: growth OD
[1] = S. cerevisiae deletion strains, locus YAL013W, strain DEP1, stronger effect = lower value
[2] = S. cerevisiae deletion strains, locus YBR229C, strain ROT2, stronger effect = lower value
[3] = S. cerevisiae deletion strains, locus YDL101C, strain DUN1, stronger effect = lower value
[4] = S. cerevisiae deletion strains, locus YDL134C, strain PPH21, stronger effect = lower value
[5] = S. cerevisiae deletion strains, locus YDR150W, strain NUM1, stronger effect = lower value
[6] = S. cerevisiae deletion strains, locus YEL061C, strain CIN8, stronger effect = lower value
[7] = S. cerevisiae deletion strains, locus YGR078C, strain PAC10, stronger effect = lower value
[8] = S. cerevisiae deletion strains, locus YHR030C, strain SLT2, stronger effect = lower value
[9] = S. cerevisiae deletion strains, locus YHR087W, strain rtc3, stronger effect = lower value
[10] = S. cerevisiae deletion strains, locus YJR043C, strain POL32, stronger effect = lower value
[11] = S. cerevisiae deletion strains, locus YJR075W, strain HOC1, stronger effect = lower value
[12] = S. cerevisiae deletion strains, locus YLR039C, strain RIC1, stronger effect = lower value
[13] = S. cerevisiae deletion strains, locus YLR058C, strain SHM2 (second series), stronger effect = lower value
[14] = S. cerevisiae deletion strains, locus YLR085C, strain ARP6, stronger effect = lower value
[15] = S. cerevisiae deletion strains, locus YLR262C, strain YPT6, stronger effect = lower value
[16] = S. cerevisiae deletion strains, locus YML094W, strain GIM5, stronger effect = lower value
[17] = S. cerevisiae deletion strains, locus YMR219W, strain ESC1, stronger effect = lower value
[18] = S. cerevisiae deletion strains, locus YMR263W, strain SAP30, stronger effect = lower value
[19] = S. cerevisiae deletion strains, locus YNL153C, strain GIM3, stronger effect = lower value
[20] = S. cerevisiae deletion strains, locus YNL298W, strain CLA4 (second series), stronger effect = lower value
[21] = S. cerevisiae deletion strains, locus YNL322C, strain KRE1, stronger effect = lower value
[22] = S. cerevisiae deletion strains, locus YNR030W, strain Alg12, stronger effect = lower value
[23] = S. cerevisiae deletion strains, locus YPL055C, strain LGE1, stronger effect = lower value
[24] = S. cerevisiae deletion strains, locus YPL241C, strain CIN2, stronger effect = lower value
[25] = S. cerevisiae deletion strains, locus YPR135W, strain CTF4, stronger effect = lower value
[26] = S. cerevisiae deletion strains, locus YGR229C, strain SMI1, stronger effect = lower value

Measured: normalized growth

COc1ccc(/C=C(\C#N)c2nc3ccccc3[nH]2)cc1OC
inactive: [1] 0.947 | [2] 0.947 | [3] 0.961 | [4] 0.942 | [5] 0.934 | [6] 0.921 | [7] 0.948 | [8] 0.703 | [9] 0.912 | [10] 0.959 | [12] 0.817 | [13] 0.957 | [15] 0.851 | [16] 0.909 | [17] 0.971 | [18] 0.956 | [19] 0.975 | [20] 0.856 | [21] 0.95 | [22] 0.906 | [23] 0.885 | [25] 0.759 | S. cerevisiae strains, strain wild type, stronger effect = lower value 0.94
active: [11] 0.859 | [14] 0.499 | S. cerevisiae deletion strains, locus YMR307W, strain GAS1, stronger effect = lower value 0.609 | S. cerevisiae deletion strains, locus YOL006C, strain TOP1, stronger effect = lower value 0.725 | [24] 0.857

COc1ccc(/C=N\NC(=O)CC#N)cc1OC
inactive: [1] 1 | [2] 1 | [3] 1.04 | [4] 0.999 | [5] 1.04 | [6] 0.985 | [7] 0.998 | [26] 1 | [8] 1.05 | [9] 0.996 | [10] 1.01 | [11] 1.01 | S. cerevisiae deletion strains, locus YKL190W, strain CNB1, stronger effect = lower value 1 | [12] 1 | [13] 1.04 | [14] 0.957 | [15] 1.01 | [16] 0.998 | [17] 0.997 | [18] 1.04 | S. cerevisiae deletion strains, locus YNL128W, strain TEP1, stronger effect = lower value 1.01 | [19] 1.03 | [20] 1.02 | [21] 1 | [22] 0.998 | [23] 1.15 | [24] 1.01 | [25] 1.29

COc1ccc(/C(C#N)=C/c2ccc(OC)c(OC)c2)cc1
inactive: [1] 0.953 | [2] 0.98 | [3] 0.985 | [4] 0.949 | [5] 0.951 | [6] 0.961 | [7] 0.968 | [26] 0.972 | [9] 0.962 | S. cerevisiae deletion strains, locus YJL187C, strain SWE1, stronger effect = lower value 1 | [10] 0.964 | [11] 0.95 | [13] 0.998 | [16] 0.933 | [17] 0.998 | [18] 0.953 | [19] 0.969 | [20] 0.936 | [21] 0.994 | [22] 0.925 | [23] 0.9 | [24] 0.933 | [25] 0.698
active: [8] 0.548 | [12] 0.717 | [14] 0.768 | [15] 0.741
